# Test results reported in ChEMBL document CHEMBL4513135, “CO-ADD screening of IQOG CSIS (Spain) compounds”.
# Measured potencies and affinities stand elsewhere.
# Legend:
# Klebsiella pneumoniae = settings: Concentration 32 ug.mL-1; ASSAY_TEST Inhibition of Bacterial Growth; detection method Absorption (OD600); MEDIA CAMHB; plate type 384well; NBS; CORNING #3640; time 18 hr
# Candida albicans = settings: 32 ug/mL
# Cryptococcus neoformans = settings: Concentration 32 ug.mL-1; ASSAY_TEST Inhibition of Fungal Growth; detection method Resazurin; Absorption (OD600-OD570); plate type 384well; NBS; CORNING #3640
SMILES,Inhibition (Klebsiella pneumoniae),Inhibition (Candida albicans),Inhibition (Cryptococcus neoformans)
C#CCNc1nc(NCCCCC2CCN(Cc3ccccc3)CC2)c(C#N)cc1C#N,-10.59%,4.43%,-10.91%
COc1cc(C=NNC(=O)Cc2c[nH]c3ccccc23)ccc1O,-2.6%,0.74%,-1.83%
Cc1ccc(C2c3c(nc4c(c3N)CCCC4)Oc3ccc4ccccc4c32)cc1 (stereo unspecified),2.87%,1.23%,2.32%
Cc1nc(Nc2ccccc2)c2c(C)nn(-c3ccccc3)c2n1,-3.39%,-2.39%,-3.19%
Nc1c2c(nc3c1C(c1ccc([N+](=O)[O-])cc1)c1ccc4ccccc4c1O3)CCCC2 (stereo unspecified),-17.7%,-1.86%,-5.85%
C#CCN(C)c1cc(C)nc(C)n1,18.17%,5.55%,-42.1%
N#Cc1c(Cl)nc(N2CCCCC2)c(C#N)c1-c1ccccc1,-24.06%,3.22%,-3.56%
